Rows were chosen to be rich in hits. Some 2.5% of all compounds tested hit in one or more screens of this group.
MCL1-BIM inh: inhibitors of human MCL1 binding to BIM-BH3 peptide | Q07820 | GST-MCL1 / FITC-Bim-BH3 fluorescence polarization | inhibition, % at 10.9 µM | 320,000 compounds, 0.68% hits | AID 2057;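 active = inhibition above the mean inhibition of all tested compounds plus 3 SD, set per campaign, cut at about 40% in these data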;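 note: 0% = DMSO wells and 100% = unlabeled Bim-BH3 peptide control; higher means more loss of mP so more displacement of Bim peptide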
Target sequence (Q07820 whole entry, looked up): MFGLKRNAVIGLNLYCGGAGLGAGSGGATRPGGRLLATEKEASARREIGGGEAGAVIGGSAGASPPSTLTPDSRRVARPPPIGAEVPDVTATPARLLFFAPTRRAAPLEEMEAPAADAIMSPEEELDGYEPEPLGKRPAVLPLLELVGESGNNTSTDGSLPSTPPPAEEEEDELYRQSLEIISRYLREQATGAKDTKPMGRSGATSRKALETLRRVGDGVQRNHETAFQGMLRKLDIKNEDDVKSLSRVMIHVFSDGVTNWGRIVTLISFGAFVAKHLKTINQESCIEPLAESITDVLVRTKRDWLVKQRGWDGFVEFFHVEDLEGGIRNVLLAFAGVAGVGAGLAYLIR
Mcl1 Noxa PPI: Mcl-1/Noxa interaction inhibition; TR-FRET Mcl-1/Noxa peptide binding, 2 h; inhibition, % at 21.7 µM; 220,000 compounds, 1.5% hits; AID 1022;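 active = compounds that cut the protein-peptide binding signal by more than 50% relative to plate controls in a single-dose test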;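 note: His-tagged Mcl-1 with rhodamine Noxa BH3 peptide and terbium anti-His antibody; 0% = Mcl-1 plus Noxa peptide wells and 100% = peptide-only wells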
Mcl-1 Bim block: disrupts Bim peptide binding to human Mcl-1 | Q07820 | Bead-based flow cytometry, Bim peptide-Mcl-1 binding | inhibition, % at 10 µM | 190,000 compounds, 0.1% hits; in the data active = inhibition above about 40%;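 note: 0% = no compound tracer wells and 100% = peptide blocker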
14-3-3 Bad inh: disrupts binding of bovine 14-3-3 zeta to phospho-Bad peptide. inhibition, % at 21.7 µM. 220,000 compounds, 0.71% hits. TR-FRET 14-3-3zeta/Dy647-pBad peptide displacement, 1 h. P63103. AID 781;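 active = inhibition above about 70%, limit read from the data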;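 note: 0% = full 14-3-3 plus peptide FRET controls and 100% = background without 14-3-3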
Target sequence (P63103 whole entry, looked up): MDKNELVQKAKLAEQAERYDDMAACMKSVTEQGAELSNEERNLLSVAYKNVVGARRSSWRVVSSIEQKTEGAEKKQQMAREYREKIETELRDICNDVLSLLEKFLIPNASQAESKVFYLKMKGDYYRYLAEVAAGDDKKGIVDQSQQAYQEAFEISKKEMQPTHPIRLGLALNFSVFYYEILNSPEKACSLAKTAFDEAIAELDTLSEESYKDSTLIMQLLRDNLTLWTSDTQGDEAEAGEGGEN
Mcl1-Bid inh: disrupts binding of human Mcl-1 to Bid peptide; inhibition, % at 21.7 µM; Q07820; TR-FRET Mcl-1/Bid-Dy647 peptide binding, 1536-well; 220,000 compounds, 0.97% hits;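 active = compounds that cut the binding signal by more than half at the single screening dose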;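 note: His-tagged Mcl-1 with europium anti-His antibody binding Bid BH3 peptide; 0% = Mcl-1 plus peptide wells and 100% = peptide-only wells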
Active calls of the source: *; . = no result shown; [ ] = remark or other dose.

SMILES	MCL1-BIM inh	Mcl1 Noxa PPI	Mcl-1 Bim block	14-3-3 Bad inh	Mcl1-Bid inh
COc1ccc(C(=O)NCC(=O)OCC(=O)c2ccc(Cl)cc2)cc1OC	-2	1	1	-5	-19
O=C(NCC1CCCO1)c1cc2ccccc2[nH]1 (stereo not given)	-6	-10	-2	-2	-11
Cc1ccccc1OCC(=O)Nc1ccc2c(c1)C(=O)c1ccccc1C2=O	10	67*	-1	10	8
Cc1ccc(C(=O)NNC(=O)CCC(=O)Nc2cc(C)on2)cc1	14	4	-4	-2	86*
C=C(C)Cn1cnc2c(oc3nc4c(cc32)CCCC4)c1=O	-7	2	.	-3	-12
CC(=O)Nc1ccc2nc(NC(=O)COc3ccc([N+](=O)[O-])cc3)sc2c1	2	56*	-1	4	35
Cc1ccc(S(=O)(=O)NNc2ccccc2)cc1	14	19	-2	38	64*
CCOC(=O)C1CCCN(Cc2ccc(O)c(OC)c2)C1 (stereo not given)	0	20	5	56	-8
COc1ccc(C2=Nc3cccc4cccc(c34)N2)cc1	11	35	4	-13	-72
N#C/C(=C\c1ccc(O)cc1)C(=O)NCc1ccccc1	-1	.	.	.	.
c1coc(-c2ccnc3nc(-n4cccc4)nn23)c1	18	62*	-4	-2	8
COc1cc(C2C3=C(Nc4nc(N)[nH]c(=O)c42)c2ccccc2C3=O)ccc1O (stereo not given)	16	90*	.	5	-104
CCCNC(=O)c1ccc(Cn2c(=S)[nH]c3c([nH]c4ccc(OC)cc43)c2=O)cc1	-17	60*	-16	7	-1
C=CSc1sc(Cl)c(N(CC)CC)c1[N+](=O)[O-]	26	52*	-1	-5	-55
CN(C)c1ccc(Nc2nc(-c3cccnc3)cs2)cc1	4	60*	0	-19	-21
COCCN(CC(=O)Nc1cccc(C)c1C)C(=O)Cc1cccs1	0	.	.	.	.
Cc1ccc(OCC(=O)Nc2ccccc2C(=O)N2CCCCC2)cc1	3	.	.	.	.
C=CCn1c(SC)nnc1-c1ccc2ncccc2c1	6	18	.	0	-4
C#CCSc1nc(Cc2ccc(Cl)cc2)nc2ccccc12	0	-2	0	-3	-157
Nc1cccc(C2=Nc3cccc4cccc(c34)N2)c1	8	74*	-3	-8	35
CN(C)c1ccnc2sc(C(N)=O)c(N)c12	11	-2	0	5	97*
CCOC(=O)c1sc(NC(=O)c2ccncc2)c(C#N)c1C	9	54*	7	9	8
FC(F)(F)c1ccc(N2CCOCC2)c(NC2=NCCCCC2)c1	-1	12	-2	82*	15
CC1(C)OC(=O)N(CCc2ccccc2)C1(C)O (stereo not given)	-4	5	-1	-6	-6
N#CC(c1ccccn1)c1ncc(C(F)(F)F)cc1Cl (stereo not given)	10	0	-2	-6	-21
SMILES	MCL1-BIM inh	Mcl1 Noxa PPI	Mcl-1 Bim block	14-3-3 Bad inh	Mcl1-Bid inh
Cc1ccc(C(=O)Nc2ccc(N3CCOCC3)cc2)cc1	0	1	-4	-7	-34
O=C(CSc1nc(O)cc(=O)[nH]1)N1CCOCC1	-5	.	.	.	.
CCN1CC=C2C(C#N)=C(N)C(C#N)(C#N)C(CCc3ccccc3)C2C1 (stereo not given)	183*	-13	0	-5	-29
O=C(N=Nc1c(O)[nH]c2ccccc12)c1cccs1	9	31	5	-20	-22
COC(=O)c1cccc(NC(=S)Nc2cccc(Cl)c2Cl)c1	7	35	-4	-4	98*
Cc1c(C(=O)OCC(=O)Nc2c(C)n(C)n(-c3ccccc3)c2=O)oc2ccccc12	-11	13	-2	-2	-22
COc1cc(/C=C2\SC(N)=NC2=O)cc(Cl)c1O	-52	.	.	.	.
CC(C)C1=Nc2cccc3cccc(c23)N1	15	53*	-6	38	-71
O=C(O)CCn1c(=S)oc2ccccc21	12	8	-3	3	-2
CCOC(=O)c1c(C)[nH]c(C(=O)OCCOc2ccccc2C)c1C	.	12	-2	75*[fluorescence artefact?]	-2
Nc1nc(N2CCCCC2)nc(N(c2ccccc2)c2ccccc2)n1	-2	8	1	-2	-13
COc1ccc(/C=N/NC(=O)c2ccc(CN3C(=O)c4cccc5cccc3c45)cc2)cc1O	5	61*	3	-2	11
O=C(O)CCCN1C(=O)/C(=C/c2ccncc2)SC1=S	0	-24	.	1	-43
COc1ccc(OC)c(C=Nc2ccccc2-c2nc3ccccc3[nH]2)c1	-1	21	1	4	-16
Cc1nc(SCC(=O)Nc2cc(Cl)ccc2[N+](=O)[O-])nc(C)c1C	4	8	-5	-4	95*
O=[N+]([O-])c1cc(CN2CCOCC2)c2cccnc2c1O	.	94*	-1	17	-16
O=S(=O)(c1ccc(Br)s1)N1CCN(c2ccccn2)CC1	-3	14	-1	85*	-3
O=C(CSc1nc(-c2ccc(F)cc2)nc2c1Cc1ccccc1O2)Nc1ccc(C(=O)O)cc1	.	-76	0	97*	49
O=C(NC1CCCCCC1)c1ccccc1-c1ccccc1	5	10	-4	-3	14
O=[N+]([O-])c1ccc(Cl)c2cccnc12	-2	-6	-2	-14	-8
CCOC(=O)c1c(C)[nH]c(C(=O)COC(=O)c2ccc(O)cc2)c1C	-2	-31	.	82*	-4
COC/C=C/C1=CC2=CC(=O)C(C)(OC(=O)c3cnc4ccccc4n3)C(=O)C2=CN1c1ccccc1 (stereo not given)	34	36	.	-3	-55
C=CCn1c(C)cc(C(=O)Cn2ncc(Cl)c(Cl)c2=O)c1C	26	86*	-5	-18	-76
O=C(c1ccc2c(=O)n(-c3ccccc3)c(=S)[nH]c2c1)N1CCN(c2ccccc2)CC1	12	.	.	.	.
CCOc1cc(NS(C)(=O)=O)c(OCC)cc1NC(=O)c1cccs1	3	13	-3	-2	-27
O=C(O)c1[nH]c2ccc([N+](=O)[O-])cc2c1-c1ccccc1	3	12	.	0	-22
O=C(COc1ccccc1)Nc1ccc2c(c1)Cc1cc(NC(=O)COc3ccccc3)ccc1-2	-2	20	113*	28	22
COc1ccc2c(=O)c3c(=O)n(-c4ccc(C)cc4)c(-c4ccccc4)nc3oc2c1	7	81*	.	12	48

Screening results from PubChem.
